# DAX1 inh-1 = inhibitors of DAX1 repression of SF-1 activated StAR promoter; hit rate 1.1% among 370,000; HEK293T StAR-luciferase reporter, SF-1/DAX-1 repression relief; inhibition, % at 6.8 µM;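 active = inhibition above the mean over all tested compounds plus 3 SD, cut at about 3.6% in these data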;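 also: 0% = DAX-1 cells with DMSO and 100% = cells lacking DAX-1 with DMSO; higher inhibition means more luminescence from relief of DAX-1 repression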
# hcDAF-12 act = activators of H. contortus DAF-12 nuclear receptor; HEK293 hcDAF-12 lit1-tk-luc reporter, luminescence; 0% DMSO, 100% Δ7-dafachronic acid; activation, % at 6.8 µM; hit rate 1.4% among 370,000;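 active = activation above the mean of all tested compounds plus 3 SD, cut at about 5.5% in these data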;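 also: 100% = response to 3 µM Δ7-dafachronic acid high control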
# ssDAF12 agonist = S. stercoralis DAF-12 activation, primary screen | hit rate 1% among 370,000 | activation, % at 6.8 µM | HEK293 ssDAF-12/GRIP1 lit1-tk-luc reporter, luminescence; % of 3 µM dafachronic acid response;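 active = activation above the mean over all tested compounds plus 3 SD, cut at about 0.9% in these data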;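 also: 0% = DMSO-only wells and 100% = 3 µM delta7-dafachronic acid wells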
# hgDAF-12 ag = hgDAF-12 agonism, primary luciferase screen; AID 687014; activation, % at 6.8 µM; HEK293 GAL4-hgDAF12 UAS-luciferase reporter, agonist luminescence; normalized to butyrate control; hit rate 1.8% among 370,000;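 active = activation above a cutoff set at the mean of all screened compounds plus 3 SD, cut at about 10% in these data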;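 also: 0% = DMSO wells and 100% = sodium butyrate wells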
# DAX1 inh-2 = inhibits human nuclear receptor DAX1; P51843; inhibition, % at 6.75 µM; hit rate 0.99% among 340,000; HEK293 Gal4-DAX1 luciferase reporter, luminescence;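 active = inhibition above the mean over all tested compounds plus 3 SD, cut at about 4.2% in these data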;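 also: 0% = DAX1-transfected cells with DMSO and 100% = empty-vector control cells with DMSO; inhibition shows as a rise in luminescence from relieved DAX1 repression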
# Target sequence (P51843 207-470 limits assumed): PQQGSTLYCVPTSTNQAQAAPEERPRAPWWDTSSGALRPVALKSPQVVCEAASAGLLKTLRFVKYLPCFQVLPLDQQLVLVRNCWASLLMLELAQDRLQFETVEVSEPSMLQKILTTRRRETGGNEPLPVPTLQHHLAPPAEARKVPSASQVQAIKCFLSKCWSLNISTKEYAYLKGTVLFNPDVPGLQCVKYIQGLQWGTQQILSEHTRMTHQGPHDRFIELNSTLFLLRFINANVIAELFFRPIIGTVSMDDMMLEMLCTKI
# DAX1 conf = confirmation of human DAX1 (NR0B1) inhibitors | shares compounds with DAX1 inh-1 | HEK293T StAR-promoter luciferase reporter, SF-1/DAX-1 repression | inhibition, % at 6.8 µM | hit rate 87% among 2,400;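 active = inhibition above the average of every tested compound plus 3 SD, cut at about 3.8% in these data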;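 also: 0% = DAX-1 cells with DMSO and 100% = no DAX-1 control cells with DMSO; active compounds raise luminescence by relieving repression of the StAR reporter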
# SF1 mutant ctr = nonselective inhibitor or artifact in SF-1 mutant DAX1 counter-screen | HEK293 StAR-luciferase, SF-1 AF2 mutant, luminescence | hit rate 78% among 2,400 | shares compounds with DAX1 inh-1 | inhibition, % at 6.8 µM;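 active = inhibition above the mean of all tested compounds plus 3 SD, cut at about 3% in these data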;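 also: 0% = DAX-1 transfected cells with DMSO and 100% = cells without DAX-1 with DMSO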
# LXRb hcDAF ctr = LXR-beta agonism as hcDAF-12 counter-screen; shares compounds with hcDAF-12 act; HEK293 Gal4-LXR tk-luc reporter, luminescence, 24 h; normalized: DMSO 0%, positive control 100%; activation, % at 6.8 µM; 3,400 tested, under 10 active; AID 743027;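 active = mean percent activation of the reporter above a cutoff set as the average over tested compounds plus their standard deviation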
# Target sequence (P55055 whole entry, looked up, the tested form may be a part): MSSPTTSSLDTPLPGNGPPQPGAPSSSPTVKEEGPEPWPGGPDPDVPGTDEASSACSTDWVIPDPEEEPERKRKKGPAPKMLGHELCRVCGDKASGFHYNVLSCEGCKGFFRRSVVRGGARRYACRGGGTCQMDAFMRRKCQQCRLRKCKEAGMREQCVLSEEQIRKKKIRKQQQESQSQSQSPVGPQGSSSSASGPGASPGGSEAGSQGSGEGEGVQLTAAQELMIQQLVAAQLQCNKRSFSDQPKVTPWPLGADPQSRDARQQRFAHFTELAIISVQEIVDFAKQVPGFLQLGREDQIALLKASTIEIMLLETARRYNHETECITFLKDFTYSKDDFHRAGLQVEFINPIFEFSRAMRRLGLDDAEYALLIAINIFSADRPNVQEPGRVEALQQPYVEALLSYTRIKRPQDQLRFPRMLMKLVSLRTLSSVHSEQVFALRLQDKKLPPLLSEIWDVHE
# hcDAF12 conf = hcDAF-12 agonism, confirmation assay | shares compounds with hcDAF-12 act | HEK293 hcDAF-12 lit1-tk-luc reporter, luminescence; % of Δ7-dafachronic acid response | activation, % at 6.8 µM | hit rate 61% among 3,400;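 active = mean activation across triplicate tests above the threshold derived from the earlier primary screen, cut at about 5.5% in these data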;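 also: 0% = DMSO only wells and 100% = 3 µM Δ7-dafachronic acid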
# Numbers without * were called inactive; · = no result shown; ! = a repeat was not active. Rows were chosen to be rich in hits. Some 4.1% of all compounds tested hit in one or more screens of this group.
SMILES,DAX1 inh-1,hcDAF-12 act,ssDAF12 agonist,hgDAF-12 ag,DAX1 inh-2,LXRb hcDAF ctr,hcDAF12 conf,others
CNC(=O)Oc1cccc(-c2cn3cc(Cl)ccc3n2)c1,5.8*,15.4*,2.5*,13.1*,-5.6,1.8,16.4*,DAX1 conf=14.0*;SF1 mutant ctr=5.1*
N[C@@]1(C(=O)O)CC[C@@H](C(=O)O)C1,-1.1,0.4,-1.1,-0.8,-0.7,·,·,
CCC(C)N1C(=O)/C(=C\c2cc3c4c(c2)CCCN4CCC3)C(=O)NC1=S (configuration not stated),-0.4,0.4,-1.1,1.8,0.0,·,·,
CCOC(=O)[C@]12Cc3ccccc3[C@H]1N(C(C)C)C(=O)c1cc(OC)ccc12,7.0*,0.2,-1.3,-3.6,·,·,·,DAX1 conf=6.0*;SF1 mutant ctr=15.9*
CN1CCN(Cc2cc(=O)n3ccsc3n2)CC1,0.8,0.6,-0.2,-0.6,0.8,·,·,
C/C(=N\NC(=O)c1ccccc1)c1c(O)n(C2CCCCC2)c(=O)[nH]c1=O,6.0*,4.0,-0.5,9.6,0.5,·,·,DAX1 conf=1.9;SF1 mutant ctr=2.2
CCC(=Nc1cccc(C(F)(F)F)c1)c1c(O)n(C)c(=O)n(C)c1=O,0.3,0.4,-0.7,0.0,4.5*,·,·,
OCC#CC[N+]1(CC#Cc2ccccc2)CCOCC1,0.0,2.5,-1.6,1.0,4.3*,·,·,
CCn1c(O)c(C=Nc2cc(Cl)ccc2Cl)c(=O)n(CC)c1=O,-0.2,6.8*,0.0,3.1,0.1,-0.3,1.1,
C[C@]12CCC3C(CC[C@H]4C[C@@H](O)CC[C@]34C)C1C[C@@H](O)C2=O (some centres not stated),-0.2,-2.4,-1.1,2.4,·,·,·,
C=C1[C@@H](C)C2[C@H](Cc3ccccc3)NC(=O)[C@]23[C@H](OC(C)=O)/C=C/[C@@](C)(O)C(=O)[C@@H](C)C/C=C/[C@H]3[C@@H]1O (some centres not stated),13.1*,0.6,0.0,-1.6,·,·,·,DAX1 conf=17.2*;SF1 mutant ctr=-1.7
Cc1cc(C(=O)Nc2ccc3c(c2)OCCO3)nn1C(C)(C)C,1.2,1.5,-0.2,7.5,5.7*,·,·,
Cc1cc(/C=C2\C(=O)NC(=O)N(c3cccc(Br)c3)C2=O)c(C)n1C,0.2,-0.2,-1.1,-0.2,2.2,·,·,
C=CCn1c(O)c(/C=C2\C=Nc3ccccc32)c(=O)[nH]c1=O,-0.3,6.7*,-0.2,1.3,·,-0.2,4.6,
C[C@H]1CCC/C=C/[C@@H]2C[C@H](O)C[C@H]2[C@H](O)/C=C/C(=O)O1,4.4*,-2.9,-2.2,-1.3,-3.1,·,·,DAX1 conf=10.2*;SF1 mutant ctr=2.4
Cc1c(NP(=O)(C(C)(C)C)C(C)(C)C)c(=O)n(-c2ccccc2)n1C,-0.6,-0.6,-0.8,-0.5,1.4,·,·,
COc1ccc(P2(=O)Nc3ccccc3N2)cc1,1.7,8.0*,1.4*,5.5,0.1,0.8,5.4,
CCN1C(=O)N(CC)C(=O)C2(Cc3ccccc3N3CCN(c4ccccc4)CC32)C1=O (configuration not stated),0.9,8.7*,0.2,9.7,·,0.1,2.8,
CC(C)c1ccc(N2C(=O)NC(=O)/C(=C/c3cnc(-c4ccccc4)nc3)C2=O)cc1,-0.1,-0.8,-1.0,-2.5,1.3,·,·,
C=CC1CN2CCC1CC2C(O)c1ccnc2ccccc12 (configuration not stated),-0.2,-1.1,-1.4,-4.5,0.0,·,·,
c1ccc2c(CN3CCCCC3)c[nH]c2c1,1.1,2.5,-0.3,2.7,-1.0,·,·,
O=C(NCCN1CCC2(CC1)C(=O)NCN2c1ccccc1)c1ccc2ccccc2c1,-0.7,-1.6,-1.4,-0.5,·,·,·,
O=C1C(=O)N(c2ccccc2)P(=O)(N(CCCl)CCCl)N1c1ccccc1,8.1*,5.3,0.1,12.1*,3.0,·,·,DAX1 conf=6.2*;SF1 mutant ctr=3.0*
CCOS(C)(=O)=O,-1.2,-1.8,-1.0,-1.3,0.1,·,·,
CSc1ccc(C(=O)C2CCCN(Cc3cc4ccccc4[nH]3)C2)cc1 (configuration not stated),0.2,6.7*,0.6,0.2,0.2,-0.1,5.6,
SMILES,DAX1 inh-1,hcDAF-12 act,ssDAF12 agonist,hgDAF-12 ag,DAX1 inh-2,LXRb hcDAF ctr,hcDAF12 conf,others
COc1ccc(C(=O)C2CCCN(CCc3ccccc3)C2)cc1OC (configuration not stated),6.3*,2.8,0.1,1.4,·,·,·,DAX1 conf=6.0*;SF1 mutant ctr=3.7*
Nc1ccccc1N=Cc1c(O)n(CCC2=CCCCC2)c(=O)[nH]c1=O,3.3,9.6*,0.6,11.4*,2.7,-0.1,1.2,
NNCc1ccccc1,5.0*!,3.1,-0.8,1.7,0.3,·,·,DAX1 conf=1.9;SF1 mutant ctr=2.9*
N=c1c2c(-c3ccccc3)c(-c3ccccc3)n(Cc3ccccc3)c2ncn1C1CCC(O)CC1 (configuration not stated),-2.1,-0.6,-0.7,1.2,·,·,·,
O=C(O)COc1cc(Cl)c(Cl)cc1Cl,-0.1,-1.5,-0.4,1.6,·,·,·,
COc1ccc(Cl)cc1N=Cc1c(O)n(C)c(=O)n(C)c1=O,-0.1,-2.5,-1.3,4.0,-0.3,·,·,
CC1CCCN(CC(=O)c2ccc(Cl)c(Cl)c2)C1 (configuration not stated),2.0,-1.1,-0.7,2.4,0.7,·,·,
Cc1cc2c(cc1C)NP(=S)(c1ccccc1)N2,10.5*,8.0*,1.2*,19.2*,0.5,1.5,12.8*,DAX1 conf=13.1*;SF1 mutant ctr=8.4*
CCOC(=O)[C@]12Cc3c(cc(OC)c(OC)c3OC)[C@H]1N(C)C(=O)c1cc(OC)ccc12,4.7*,1.6,-1.1,-0.3,·,·,·,DAX1 conf=9.5*;SF1 mutant ctr=13.8*
Oc1ccc2c3c1O[C@H]1c4oc5ccccc5c4C[C@@]4(O)[C@@H](C2)N(CC2CC2)CC[C@]314,0.0,-2.3,-0.6,-3.6,-0.6,·,·,
C=CCn1c(O)c(C(C)=NCc2ccco2)c(=O)[nH]c1=O,0.8,-1.8,-0.9,0.0,1.8,·,·,
Cc1ccc(N)c(N)c1,6.6*,2.6,0.2,10.3,-1.9,·,·,DAX1 conf=5.5*;SF1 mutant ctr=3.2*
CN(C)c1ccc2c(c1)N=C(c1ccco1)OP2(=S)N1CCOCC1 (configuration not stated),1.3,7.6*,1.9*,3.5,0.1,0.1,2.5,
COc1ccc2nc(NC3=NCCN3)sc2c1,2.8,10.2*,1.0*,11.9*,3.3,1.1,7.4*,
C=C1[C@@H](C)[C@H]2[C@H](Cc3ccccc3)NC(=O)[C@]23OC(=O)/C=C/[C@H](O)CCC[C@@H](C)C/C=C/[C@H]3[C@@H]1O,-3.9,-1.9,-1.4,-6.8,-1.9,·,·,
C1=NCCCN2CCCCC12 (configuration not stated),-0.1,-1.6,-0.7,-2.4,-0.5,·,·,
CC(NC(=O)OC1CC2CCC1(C)C2(C)C)P(=O)(Oc1ccccc1)Oc1ccccc1 (configuration not stated),·,-0.1,-0.1,2.5,·,·,·,
